Reference: PubChem BioAssay (NCI)
The panel holds about 83,000 compounds, 20% with a hit somewhere; the sample as a whole holds those more often.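 Step 1: grow cells in 96-well plates. Step 2: add test compound at a single concentration. Step 3: incubate 48 h. Step 4: record percent growth.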 Active and inactive are the calls of the source. The calls were made as follows: active = growth percent below 10; inactive = the rest.

How the values were obtained:
Assay in all cases: NCI-60 one-dose screen, 48 h (100 = growth as untreated, 0 = no growth, -100 = all killed)
HCT-15 colon = details: 10 µM unless noted
HT29 colon = details: 10 µM unless noted
SNB-75 CNS = details: 10 µM unless noted
SNB-19 CNS = details: 10 µM unless noted
U251 CNS = details: 10 µM unless noted
PC-3 prostate = details: 10 µM unless noted
SK-MEL-5 melanoma = details: 10 µM unless noted
UACC-62 melanoma = details: 10 µM unless noted
LOX IMVI melanoma = details: 10 µM
SK-MEL-28 melanoma = details: 10 µM unless noted
SN12C renal = details: 10 µM unless noted
UO-31 renal = details: 10 µM unless noted
TK-10 renal = details: 10 µM unless noted
ACHN renal = details: 10 µM unless noted
CAKI-1 renal = details: 10 µM unless noted
A498 renal = details: 10 µM unless noted
CCRF-CEM leukemia = details: 10 µM unless noted
MOLT-4 leukemia = details: 10 µM unless noted
SK-MEL-2 melanoma = details: 10 µM unless noted
EKVX NSCLC = details: 10 µM unless noted

Structure (SMILES) | growth (HCT-15 colon) | growth (HT29 colon) | growth (SNB-75 CNS) | growth (SNB-19 CNS) | growth (U251 CNS) | growth (PC-3 prostate) | growth (SK-MEL-5 melanoma) | growth (UACC-62 melanoma) | growth (LOX IMVI melanoma) | growth (SK-MEL-28 melanoma) | growth (SN12C renal) | growth (UO-31 renal) | growth (TK-10 renal) | growth (ACHN renal) | growth (CAKI-1 renal) | growth (A498 renal) | growth (CCRF-CEM leukemia) | growth (MOLT-4 leukemia) | growth (SK-MEL-2 melanoma) | growth (EKVX NSCLC)
Clc1cccc(Cl)c1CSc1nc2ccccc2n2cccc12 | 68.2% (inactive) | 79.6% (inactive) | 86.5% (inactive) | 105% (inactive) | 95.3% (inactive) | 96.5% (inactive) | 103% (inactive) | 96.3% (inactive) | 96.4% (inactive) | 103% (inactive) | 102% (inactive) | 71.8% (inactive) | 103% (inactive) | 97.3% (inactive) | 70.5% (inactive) | 115% (inactive) | 100% (inactive) | 92.9% (inactive) | – | –
Cc1ccc(S(=O)(=O)Oc2ccc3sc4c(CO)ccc(NCCN(C)C)c4c(=O)c3c2)cc1 | -93.8% [100 µM] (active) | -84.3% [100 µM] (active) | -92.1% [100 µM] (active) | -83.7% [100 µM] (active) | -74.7% [100 µM] (active) | -86.8% [100 µM] (active) | -94.3% [100 µM] (active) | -95.5% [100 µM] (active) | – | -85.1% [100 µM] (active) | -94.1% [100 µM] (active) | -95.6% [100 µM] (active) | -91.1% [100 µM] (active) | -92.7% [100 µM] (active) | -91% [100 µM] (active) | -71.6% [100 µM] (active) | -27.9% [100 µM] (active) | -34.6% [100 µM] (active) | -86.6% [100 µM] (active) | -66.7% [100 µM] (active)
CC1CCC(C(C)(C)[N+](C)(C)C)CC1 (configuration not stated) | 98.1% (inactive) | 97.8% (inactive) | 89% (inactive) | 101% (inactive) | 96.6% (inactive) | 96.9% (inactive) | 103% (inactive) | 104% (inactive) | 102% (inactive) | – | 102% (inactive) | 94.8% (inactive) | 95.6% (inactive) | 105% (inactive) | 103% (inactive) | 86.8% (inactive) | 98.4% (inactive) | 101% (inactive) | 114% (inactive) | 96.6% (inactive)
COC1C(=O)CCC2(CO2)C1(O)C1(C)OC1CCC(C)C (configuration not stated) | 56.4% (inactive) | 60.3% (inactive) | 77.5% (inactive) | 51.5% (inactive) | 42.3% (inactive) | 74.6% (inactive) | 64.6% (inactive) | 70.4% (inactive) | 50.3% (inactive) | – | 74.9% (inactive) | 48.7% (inactive) | 119% (inactive) | 72.1% (inactive) | 71.4% (inactive) | 113% (inactive) | 70.4% (inactive) | 94% (inactive) | 78.7% (inactive) | 76.2% (inactive)
CS(=O)CC(=N\O)/C(CS(C)=O)=N\O (configuration not stated) | 99% (inactive) | 99.9% (inactive) | 96.5% (inactive) | 101% (inactive) | 96.5% (inactive) | 104% (inactive) | 103% (inactive) | 93.8% (inactive) | – | 107% (inactive) | 97.6% (inactive) | – | 106% (inactive) | 107% (inactive) | 91.2% (inactive) | 111% (inactive) | 101% (inactive) | 105% (inactive) | 102% (inactive) | 99.1% (inactive)
COc1ccc(Br)c(C=O)c1 | 26.8% (inactive) | 76.3% (inactive) | 54.8% (inactive) | 74.8% (inactive) | 39.1% (inactive) | 71.7% (inactive) | 81.8% (inactive) | 63.8% (inactive) | – | 86% (inactive) | 63.9% (inactive) | 54.1% (inactive) | 83.7% (inactive) | 88.9% (inactive) | 63.9% (inactive) | 93.4% (inactive) | 2.55% (active) | 18.9% (inactive) | 104% (inactive) | 83.2% (inactive)
O=c1cc(Cl)nc2ccccn12 | 109% (inactive) | 111% (inactive) | 109% (inactive) | 103% (inactive) | 107% (inactive) | 96.7% (inactive) | 105% (inactive) | – | 103% (inactive) | 101% (inactive) | 102% (inactive) | 84% (inactive) | 105% (inactive) | 110% (inactive) | 96.1% (inactive) | 103% (inactive) | 119% (inactive) | 106% (inactive) | 110% (inactive) | 102% (inactive)
Nc1cc2ccccc2c(O)c1O | 16% (inactive) | 95.8% (inactive) | 90.4% (inactive) | 90.2% (inactive) | 40.2% (inactive) | 43.7% (inactive) | 74.7% (inactive) | – | -52.6% (active) | 110% (inactive) | -22.3% (active) | 55.2% (inactive) | 114% (inactive) | 9.52% (active) | 84.5% (inactive) | 97.2% (inactive) | 19.6% (inactive) | -6.45% (active) | 85.3% (inactive) | 83.4% (inactive)
COc1ccc(NNS(=O)(=O)O)cc1 | 101% (inactive) | 99.9% (inactive) | 83.2% (inactive) | 98.1% (inactive) | 98% (inactive) | 86.1% (inactive) | 102% (inactive) | – | 99.7% (inactive) | 107% (inactive) | 89.9% (inactive) | 90.4% (inactive) | 103% (inactive) | 97.4% (inactive) | 98.5% (inactive) | 69.5% (inactive) | 99.2% (inactive) | 105% (inactive) | 103% (inactive) | 104% (inactive)
NNc1ncnc2c1ncn2C1OC(CO)C(O)C1O (configuration not stated) | 11.2% (inactive) | 9.12% (active) | 94.2% (inactive) | 57.8% (inactive) | 39.7% (inactive) | 32.3% (inactive) | 88.4% (inactive) | – | 32.6% (inactive) | 88.8% (inactive) | 27.7% (inactive) | 38.1% (inactive) | 52.8% (inactive) | 15.2% (inactive) | 36.1% (inactive) | 43% (inactive) | 72% (inactive) | 109% (inactive) | 73.5% (inactive) | 60.5% (inactive)
COc1cc(OC)c2cc(C(=O)c3ccc(C#N)cc3)c(=O)oc2c1 | 105% (inactive) | 104% (inactive) | 85.5% (inactive) | 88.5% (inactive) | 105% (inactive) | 107% (inactive) | 97.6% (inactive) | 91.8% (inactive) | – | 99.5% (inactive) | 81.6% (inactive) | 84.7% (inactive) | 97.7% (inactive) | 95.2% (inactive) | 84.6% (inactive) | 99.1% (inactive) | 101% (inactive) | 103% (inactive) | 103% (inactive) | 110% (inactive)
O=C(O)c1cc(I)ccc1O | 101% (inactive) | 104% (inactive) | 81.8% (inactive) | 93.1% (inactive) | 100% (inactive) | 104% (inactive) | 103% (inactive) | – | 92% (inactive) | 113% (inactive) | 95.3% (inactive) | 90.7% (inactive) | 93.3% (inactive) | 97.6% (inactive) | 103% (inactive) | 126% (inactive) | 99.3% (inactive) | 108% (inactive) | 107% (inactive) | 100% (inactive)
CC(=O)C[n+]1ccc(C)cc1Sc1ccccc1C | 97.1% (inactive) | 99.1% (inactive) | 76% (inactive) | 91.1% (inactive) | 93.3% (inactive) | 91.8% (inactive) | 92% (inactive) | – | 86.6% (inactive) | 104% (inactive) | 64.8% (inactive) | 78.5% (inactive) | 106% (inactive) | 97.1% (inactive) | 102% (inactive) | 127% (inactive) | 1.97% (active) | 54.7% (inactive) | 127% (inactive) | 103% (inactive)
CC(C)C(=O)OCCOc1ccc(C(C)(C)C)cc1 | 100% (inactive) | 93.1% (inactive) | 94.1% (inactive) | 98.8% (inactive) | 88.4% (inactive) | 91.6% (inactive) | 102% (inactive) | – | 95.8% (inactive) | 110% (inactive) | 89.4% (inactive) | 89.6% (inactive) | 93.7% (inactive) | 101% (inactive) | 100% (inactive) | 94.2% (inactive) | 98.6% (inactive) | 114% (inactive) | 92.3% (inactive) | 103% (inactive)
COc1ccc(/C=C\C(=O)/C=C/c2ccc(OC)cc2)cc1 | -13.7% (active) | 49.3% (inactive) | 103% (inactive) | 89.3% (inactive) | 63.8% (inactive) | 62.3% (inactive) | 91.7% (inactive) | 70.4% (inactive) | – | 106% (inactive) | 90.3% (inactive) | 69.1% (inactive) | 116% (inactive) | 95.5% (inactive) | 87.5% (inactive) | 174% (inactive) | – | 68.2% (inactive) | 123% (inactive) | 93.2% (inactive)
